The text below walks through data of PubChem BioAssay (Tox21).

Assay [1] addresses Retinoic acid receptor RXR-alpha (Homo sapiens) (UniProt P19793). The experiment in a line: qHTS assay to identify small molecule agonists of the RXR signaling pathway (AID 1159527; calls by dose curve; further: nearly all actives have a fitted effect of over 35% in size). The gist of the method:
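Agonist-mode beta-lactamase reporter assay: HEK 293T RXR-alpha-UAS-bla cells treated 16 hr at 37 C with compounds, 9-cis retinoic acid as positive control. LiveBLAzer FRET substrate, 405 nm excitation, 460/530 nm emission.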

Assay [2] is described as follows: qHTS assay to identify small molecule agonists of the RXR signaling pathway - cell viability counter screen (AID 1159529). Further: nearly all actives have a fitted effect of over 50% in size. The procedure, abridged:
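CellTiter-Glo luminescence gave viability in the wells also read for beta-lactamase. Cells (RXR-alpha-UAS-bla HEK 293T, 2% charcoal-stripped FBS medium) had 5 hr plating, then 16 hr compound exposure at 37 C; tetraoctyl ammonium bromide served as positive control.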

Assay [3] can be described thus: qHTS assay to identify small molecule antagonists of the retinoid acid receptor (RAR) signaling pathway - cell viability counter screen (AID 1159551). Further: nearly all actives have a fitted effect of over 35% in size. The gist of the method: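 Cells (C3RL4) are plated, incubated overnight, dosed with compound in DMSO, then given retinol at 1 uM final. After 6 h at 37 C, CellTiter-Glo is added and luminescence read following 30 min at room temperature.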

Assay [4] in a line: qHTS assay to identify small molecule antagonists of the retinoic acid receptor (RAR) signaling pathway (AID 1159552; further: nearly all actives have a fitted effect of over 50% in size; further: potency means the concentration at half of the fitted maximal effect). The gist of the method:
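Luminescent RARE reporter read-out in C3RL4 cells: 6 hr co-treatment at 37 C of test compounds with retinol at 1 uM final. Cells plated overnight beforehand; luciferase reagent incubated 30 min at room temperature before reading.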

The nature of assay [5]: qHTS assay to identify small molecule agonists of the retinoic acid receptor (RAR) signaling pathway (AID 1159553). Particulars: C3RL4 RARE luciferase reporter, agonist, 6 h; activation: at 73.3 µM (top of the series). The procedure, abridged:
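Seed C3RL4 reporter cells at 1,000 per well and incubate overnight at 37 C. Add compounds in DMSO, incubate 6 hr. Add luciferase reagent, wait 30 min at room temperature, read luminescence.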

Assay [6] has as its target Luciferin 4-monooxygenase (Photinus pyralis) (UniProt P08659). The experiment in a line: qHTS assay to identify small molecule inhibitors of firefly luciferase (AID 1224835). Further: nearly all actives have a fitted effect of over 25% in size. The procedure, abridged: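 Inhibition of purified Photinus luciferase is measured by luminescence. Substrate levels (D-luciferin, ATP) sit at their KM values. Each compound is tested in a concentration series.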

Assay [7] is described as follows: qHTS assay to identify small molecule agonists of the constitutive androstane receptor (CAR) signaling pathway - cell viability counter screen (AID 1224836). Further: nearly all actives have a fitted effect of over 45% in size. The procedure, abridged: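 Cell viability multiplexed with the CAR agonist screen: CellTiter-Fluor fluorescence after 23 hr at 37 C. HepG2-CYP2B6-hCAR cells got compounds at 15 concentrations with PK11195 at 0.75 uM final.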

Assay [8] in a line: qHTS assay to identify small molecule antagonists of the constitutive androstane receptor (CAR) signaling pathway - cell viability counter screen (AID 1224837). Further: nearly all actives have a fitted effect of over 45% in size. The procedure, abridged:
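Viability was measured with CellTiter-Fluor in a HepG2 line carrying stably transfected hCAR and a CYP2B6-2.2kb construct. Cells were exposed for 23 hr at 37 C to 15 compound concentrations with 50 nM CITCO as agonist.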

The nature of assay [9]: qHTS assay to identify small molecule antagonists of the estrogen related receptor signaling pathway with the pleiotropic PPARgamma coactivator (PGC) from Tox21 10K library - cell viability counter screen (AID 1224840; active means well fitted cell-killing curve with a large enough effect in the repeat runs, not every such curve was filed as active; further: nearly all actives have a fitted effect of over 40% in size). The procedure, abridged:
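Multiplexed viability counter screen in the PGC/ERR cell line: cells treated with DMSO-dissolved compounds for 17.5 hours at 37 C, then viability measured as CellTiter-Fluor fluorescence.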

Assay [10] is described as follows: qHTS assay to identify small molecule agonists of the estrogen related receptor signaling pathway with the pleiotropic PPARgamma coactivator (PGC) from Tox21 10K library (AID 1224842). Further: nearly all actives have a fitted effect of over 15% in size. The gist of the method: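 Luminescence from One-Glo (30 min, room temperature) measured after PGC/ERR cells had 18 h at 37 C with pinned compound (23 nL in DMSO). Cells had been seeded at 2,000 per well and pre-incubated 6 h.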

Assay [11] in a line: qHTS assay to identify small molecule agonists of the hypoxia (HIF-1) signaling pathway - cell viability counter screen (AID 1224844; calls by dose curve; further: nearly all actives have a fitted effect of over 50% in size). The gist of the method:
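Cytotoxicity was measured in parallel with the HRE-driven beta-lactamase readout: after 17 hrs of compound exposure at 37C, HRE-bla ME-180 cells received CellTiter-Glo and luminescence was recorded 30 min later.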

A short description of assay [12]: qHTS assay to identify small molecule agonists of H2AX (AID 1224845; active means well fitted activation curve with a large enough effect in the signal ratio in the repeat runs, not every such curve was filed as active; the % refers to the signal ratio). The gist of the method: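 Phospho-H2AX Ser139 measured by HTRF (ex 320 nm; em 665 and 620 nm) after 24 hr antibody incubation. Compounds, 15 concentrations, 0.76% DMSO, were applied to CHO-K1 cells for 3hr at 37C before lysis.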
Assay [13] can be described thus: qHTS assay to identify small molecule agonists of the hypoxia (HIF-1) signaling pathway (AID 1224846; active means well fitted activation curve with a large enough effect in the signal ratio in the repeat runs, not every such curve was filed as active; the % refers to the signal ratio). The gist of the method: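 Compounds from the Tox21 10K library, dissolved in DMSO, are tested for induction of a hypoxia response element–controlled beta-lactamase reporter in ME-180 cells. Exposure lasts 17 hrs at 37C after a 5 hr settling period, followed by CCF4-AM FRET substrate.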

The nature of assay [14]: qHTS assay to identify small molecule antagonists of the estrogen related receptor (ERR) signaling pathway from Tox21 library (AID 1224848). Further: nearly all actives have a fitted effect of over 50% in size. The gist of the method: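 ERR cell line, 2,000 cells/well. 6 h settle, then compound (DMSO) added; 18 h at 37 C; ONE-Glo luminescence after 30 min RT.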
Assay [15] in a line: qHTS assay to identify small molecule antagonists of the estrogen related receptor (ERR) signaling pathway from Tox21 library - cell viability counter screen (AID 1224834). Further: nearly all actives have a fitted effect of over 30% in size. The procedure, abridged:
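ERR cells, 2,000/well; 6 h settle at 37 C/5% CO2; pin-tool compound transfer in DMSO; 17.5 h at 37 C; CellTiter-Fluor, 30 min; fluorescence intensity.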

Assay [16] has as its target Thyrotropin receptor (Homo sapiens) (UniProt P16473). As to the kind of experiment: qHTS assay to identify small molecule agonists of the thyroid stimulating hormone receptor (TSHR) signaling pathway (AID 1224843; calls by dose curve; further: nearly all actives have a fitted effect of over 45% in size). The gist of the method: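 A cell-based cAMP HTRF format was run in TSHR-transfected HEK293 cells, 800 per well. Treatment: 30 min, room temperature. Detection: 1 h with labelled cAMP and anti-cAMP cryptate. Concentration-response over 15 points, three replicates.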

Assay [17] is described as follows: qHTS assay to identify small molecule agonists of H2AX - cell viability counter screen (AID 1224847; calls by dose curve;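 further: wild-type CHO-K1 cells; top concentration of the series differs between compounds; nearly all actives have a fitted effect of over 30% in size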). The procedure, abridged:
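Counter-screen for viability: CellTiter-Glo ATP luminescence read after 3 h compound treatment (15-point titration, 0.76% DMSO final) of CHO-K1 cells at 37C, with 30 min room-temperature reagent incubation.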

Assay [18] concerns the target Nuclear receptor subfamily 1 group I member 3 (Homo sapiens) (UniProt Q14994). As to the kind of experiment: qHTS assay to identify small molecule antagonists of the constitutive androstane receptor (CAR) signaling pathway (AID 1224838).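 Further: HepG2 cells stably expressing hCAR with CYP2B6 luciferase reporter stimulated by CITCO; nearly all actives have a fitted effect of over 40% in size.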 The gist of the method: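 Antagonist mode used CITCO at a final 50 nM to activate CAR in human hepatoma HepG2 cells carrying stable hCAR and a 2.2 kb CYP2B6 promoter-luciferase construct. Compounds were tested at 15 concentrations over 24 h, with luminescence as the end point.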

Assay [19] can be described thus: qHTS assay to identify small molecule antagonists of the estrogen related receptor signaling pathway with the pleiotropic PPARgamma coactivator (PGC) from Tox21 10K library (AID 1224841; call rule not given here). The gist of the method: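 Steps: plate 2,000 PGC/ERR cells per well; incubate 6 h at 37 C with 5% CO2; transfer compounds from DMSO stocks by pin tool; incubate 18 h at 37 C; add One-Glo; measure luminescence 30 min later.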

Results filed as inconclusive are left out. Values without a mark were called inactive. Activity calls are given as the source filed them. Unless noted, the call rests on the fitted dose curve; in most records, active means well fitted curve in the direction sought with a large enough effect in the repeat runs; inconclusive means weak or mixed curves; inactive means no such curve, though single readings can be large; an effect the other way counts as inactive or inconclusive.
On the % scale 0 is the no-effect control and ±100 the full control effect.

Chain of Thyrotropin receptor (Homo sapiens) (P16473 whole entry, looked up): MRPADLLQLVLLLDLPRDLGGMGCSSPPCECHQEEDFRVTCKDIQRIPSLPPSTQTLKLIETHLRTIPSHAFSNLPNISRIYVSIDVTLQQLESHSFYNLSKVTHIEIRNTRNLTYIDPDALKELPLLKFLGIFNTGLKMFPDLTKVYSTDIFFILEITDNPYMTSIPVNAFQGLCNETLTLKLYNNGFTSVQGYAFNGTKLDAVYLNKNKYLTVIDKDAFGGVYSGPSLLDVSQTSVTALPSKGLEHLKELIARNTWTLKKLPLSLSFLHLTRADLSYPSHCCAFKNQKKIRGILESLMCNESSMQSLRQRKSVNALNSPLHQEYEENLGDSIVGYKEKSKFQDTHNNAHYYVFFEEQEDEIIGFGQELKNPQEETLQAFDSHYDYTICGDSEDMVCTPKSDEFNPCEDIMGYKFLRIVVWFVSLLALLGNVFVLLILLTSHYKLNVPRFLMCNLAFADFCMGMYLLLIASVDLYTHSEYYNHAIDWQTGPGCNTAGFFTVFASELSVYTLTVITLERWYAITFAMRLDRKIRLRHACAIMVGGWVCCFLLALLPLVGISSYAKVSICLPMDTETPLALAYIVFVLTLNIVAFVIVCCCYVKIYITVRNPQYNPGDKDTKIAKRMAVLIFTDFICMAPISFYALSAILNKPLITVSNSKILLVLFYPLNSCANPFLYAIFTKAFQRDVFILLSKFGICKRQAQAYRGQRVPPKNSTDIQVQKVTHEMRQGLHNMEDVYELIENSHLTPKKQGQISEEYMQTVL
Chain of Retinoic acid receptor RXR-alpha (Homo sapiens) (P19793 whole entry, looked up): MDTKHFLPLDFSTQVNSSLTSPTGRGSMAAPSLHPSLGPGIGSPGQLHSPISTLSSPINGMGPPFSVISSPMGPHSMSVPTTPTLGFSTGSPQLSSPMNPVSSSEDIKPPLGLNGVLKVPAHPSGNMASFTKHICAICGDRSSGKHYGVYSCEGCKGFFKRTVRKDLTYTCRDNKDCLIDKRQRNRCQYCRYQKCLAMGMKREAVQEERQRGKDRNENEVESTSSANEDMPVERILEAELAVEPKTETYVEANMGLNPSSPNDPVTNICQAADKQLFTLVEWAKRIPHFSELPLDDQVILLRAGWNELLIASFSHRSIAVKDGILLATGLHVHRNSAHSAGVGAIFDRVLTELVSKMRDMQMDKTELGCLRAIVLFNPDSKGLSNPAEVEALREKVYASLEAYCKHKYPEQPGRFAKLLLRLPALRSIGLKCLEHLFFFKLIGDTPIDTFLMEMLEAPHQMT
Chain of Luciferin 4-monooxygenase (Photinus pyralis) (P08659 whole entry, looked up): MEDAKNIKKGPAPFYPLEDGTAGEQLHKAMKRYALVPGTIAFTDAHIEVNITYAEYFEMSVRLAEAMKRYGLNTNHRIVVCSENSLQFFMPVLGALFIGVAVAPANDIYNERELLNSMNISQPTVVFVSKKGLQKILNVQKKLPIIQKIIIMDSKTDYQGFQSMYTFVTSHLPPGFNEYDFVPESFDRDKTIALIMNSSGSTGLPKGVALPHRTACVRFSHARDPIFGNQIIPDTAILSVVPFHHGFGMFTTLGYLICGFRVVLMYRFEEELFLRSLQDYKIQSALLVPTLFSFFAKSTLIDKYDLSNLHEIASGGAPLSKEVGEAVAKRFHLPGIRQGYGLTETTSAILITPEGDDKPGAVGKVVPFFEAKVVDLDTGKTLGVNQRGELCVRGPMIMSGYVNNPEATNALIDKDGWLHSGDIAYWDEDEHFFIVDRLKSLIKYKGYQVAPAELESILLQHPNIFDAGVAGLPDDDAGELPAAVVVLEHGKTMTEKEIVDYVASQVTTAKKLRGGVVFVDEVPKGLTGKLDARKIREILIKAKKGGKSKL
Chain of Nuclear receptor subfamily 1 group I member 3 (Homo sapiens) (Q14994 whole entry, looked up): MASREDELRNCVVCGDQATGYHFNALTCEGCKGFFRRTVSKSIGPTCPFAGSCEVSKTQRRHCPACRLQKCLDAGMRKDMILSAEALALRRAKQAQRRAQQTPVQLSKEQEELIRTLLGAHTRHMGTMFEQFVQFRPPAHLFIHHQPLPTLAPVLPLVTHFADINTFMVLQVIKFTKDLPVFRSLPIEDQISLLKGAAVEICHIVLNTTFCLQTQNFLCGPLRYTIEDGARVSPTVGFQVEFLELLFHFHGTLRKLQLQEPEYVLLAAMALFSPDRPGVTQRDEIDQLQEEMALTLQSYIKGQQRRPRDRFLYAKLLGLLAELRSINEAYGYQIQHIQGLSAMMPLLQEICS

With `C=C(C)C(=O)OCCCCCCOC(=O)C(=C)C`, the Potency result in assay [1], in assay [4], in [5], in [6], in assay [8] and in assay [14] was “inactive” in each case. Moreover, the result in assay [2], in assay [3], in assay [7], in assay [9], in [10] and in [11] was inactive. In addition, the compound was classed as inactive in assay [12] and in assay [13].
For the compound `Nc1cc(S(=O)(=O)O)ccc1S(=O)(=O)O`, the Potency entry in assay [1], in [5], in [15], in [6], in assay [8] and in [17] was “inactive” throughout. In addition, the compound was classed as inactive in assay [2], in [3], in assay [7], in assay [9], in [16] and in assay [11]. In addition, the call in assay [12] and in assay [13] was inactive.
With `CNCc1ccccc1`, the Potency result in assay [1], in assay [5], in assay [6], in assay [8], in [17] and in [14] was “inactive” in each case. The compound was called inactive in assay [2], in assay [3], in [7], in assay [10], in [11] and in assay [12]. Also, the compound was called inactive in assay [13]. Also, the Potency in [4] was 106 nM (active).
Take `O=S(=O)(O)c1cc(O)ccc1O`: the Potency entry in assay [1], in assay [4], in assay [5], in [6], in assay [8] and in assay [14] was “inactive” each time. In addition, the result in assay [2], in assay [3], in assay [7], in assay [9], in assay [16] and in assay [11] was inactive.
With `CCCCCCCCCCCCCCCCI`, the activation in assay [1] is 7.13% [at 15.8 µM]; in [10], -1.58% [at 19 µM]; in [16], -19.7% [at 19 µM]; in assay [13], 0.543% [at 15.8 µM]. The activity change, negative = cytotoxicity in assay [2] was 14.9% [at 15.8 µM]; in assay [3], -0.67% [at 19 µM]; in assay [8], -13% [at 19 µM]; in [17], -0.0372% [at 31.6 µM]. The Potency entry in assay [5] was “inactive”. The viability change, negative = cytotoxic in assay [15] was 1.65% [at 19 µM]; in [7], -8.08% [at 19 µM]; in assay [9], -0.222% [at 19 µM]. Besides, the activity change, negative = inhibition in assay [6] was 0.965% [at 23.6 µM]. Moreover, the activation (H2AX phosphorylation) in [12] was 0.0964% [at 31.6 µM]. Also, the activity, negative = inhibition in assay [14] was 4.33% [at 19 µM].
With `C=CCOc1cc(Cl)ccc1C(=O)NCCN(CC)CC`, the Potency result in [1], in [5], in assay [15], in assay [6], in [8] and in assay [18] was “inactive” each time. Also, the Potency result in assay [17] was “inactive”. Moreover, the result in [2], in [3], in assay [7], in assay [9], in assay [16] and in assay [11] was inactive. For the same compound, the result in assay [12] and in assay [13] was inactive.
For `O=C(COCCOCCOCC(=O)Nc1c(I)cc(I)c(C(=O)O)c1I)Nc1c(I)cc(I)c(C(=O)O)c1I`, the Potency entry in assay [1], in [5], in [15], in assay [6], in assay [8] and in assay [19] was “inactive” in each case. Moreover, the Potency entry in assay [17] and in [14] was “inactive” each time. Moreover, the compound was classed as inactive in assay [2], in assay [3], in assay [7], in assay [9], in assay [10] and in [16]. The call in assay [11], in assay [12] and in assay [13] was inactive.
